The source of these data is PMC12820563, “FoxP3 forms a head-to-head dimer in vivo and stabilizes its multimerization on adjacent microsatellites”.

Over roughly 16,000 sequences, “rpm ratio (pull-down/input)” has its median near 0.94; the highest 2% begin near 1.7. The list comes from a sample in which the highest values are over-represented; it also holds similar and randomly drawn sequences.

The assay has as its target T1, MBP-FoxP1dN (Mus musculus, UniProt P58462 326-579).
T1 sequence: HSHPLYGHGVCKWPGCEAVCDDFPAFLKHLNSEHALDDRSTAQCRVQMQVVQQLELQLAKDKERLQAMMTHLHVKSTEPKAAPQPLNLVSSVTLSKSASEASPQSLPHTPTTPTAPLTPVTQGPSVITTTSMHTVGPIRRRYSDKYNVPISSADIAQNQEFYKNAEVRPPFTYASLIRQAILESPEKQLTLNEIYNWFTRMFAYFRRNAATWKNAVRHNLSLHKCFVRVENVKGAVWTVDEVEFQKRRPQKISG
As to the kind of experiment: PD-seq (MBP pull-down with sequencing); 20 mM Tris-HCl pH 7.5, 100 mM NaCl, 1.5 mM MgCl2, 0.4 uM protein, 0.1 uM dsDNA library, 30 min, room temperature, amylose pull-down; high values mean tight binding. The following applies: protein: recombinant; tags: His6-MBP; chain copies: 2; dsDNA, one strand shown. In outline:
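Mouse FoxP3 or FoxP1 fragment lacking the N-terminus, His6-MBP-tagged and expressed in E. coli, was incubated at 0.4 µM with 0.1 µM Klenow-filled degenerate double-stranded DNA library for 30 min at room temperature in Tris pH 7.5 buffer with NaCl and MgCl2. Complexes captured on amylose resin were washed three times and their DNA sequenced on Illumina. Binding is reads-per-million enrichment of pull-down over input, replicates pooled.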
Regarding “GATGATTGTTCTCCCAGCTGATGAATTTATTATGTCGAGTAAACAAATTTTCCTAATCTTTCTGTTCAAGCGCCATCTAC”, the binding signal is 1.4 RPM ratio (pull-down/input).

On to “GATGATTGTTCTCCCAGCTGATGAATTCGCGGACTCGAGTAAACAAATTTTCCTAATCTTTCTGTTCAAGCGCCATCTAC”, for which the binding signal is 0.757 RPM ratio (pull-down/input).

Take “GATGATTGTTCTCCCAGCTGATGAATTTATCAAATCGAGTAAACAAATTTTCCTAATCTTTCTGTTCAAGCGCCATCTAC”: the binding signal was 1.28 RPM ratio (pull-down/input).

“GATGATTGTTCTCCCAGCTGATGAATTGCATTTATCGAGTAAACAAATTTTCCTAATCTTTCTGTTCAAGCGCCATCTAC”: the binding signal is 1.77 RPM ratio (pull-down/input).

“GATGATTGTTCTCCCAGCTGATGAATTGCAACATTCGAGTAAACAAATTTTCCTAATCTTTCTGTTCAAGCGCCATCTAC”: the binding signal is 1.75 RPM ratio (pull-down/input).

As for “GATGATTGTTCTCCCAGCTGATGAATTTGTCCTTTCGAGTAAACAAATTTTCCTAATCTTTCTGTTCAAGCGCCATCTAC”, the binding signal was 1.08 RPM ratio (pull-down/input).

For “GATGATTGTTCTCCCAGCTGATGAATTACGATAGTCGAGTAAACAAATTTTCCTAATCTTTCTGTTCAAGCGCCATCTAC”, the binding signal is 1.01 RPM ratio (pull-down/input).

As to “GATGATTGTTCTCCCAGCTGATGAATTATGTAAATCGAGTAAACAAATTTTCCTAATCTTTCTGTTCAAGCGCCATCTAC”, the binding signal was 1.47 RPM ratio (pull-down/input).

In the case of “GATGATTGTTCTCCCAGCTGATGAATTACGTAAATCGAGTAAACAAATTTTCCTAATCTTTCTGTTCAAGCGCCATCTAC”, the binding signal is 1.34 RPM ratio (pull-down/input).

For “GATGATTGTTCTCCCAGCTGATGAATTTGCTTACTCGAGTAAACAAATTTTCCTAATCTTTCTGTTCAAGCGCCATCTAC”, the binding signal is 1.69 RPM ratio (pull-down/input).

Take “GATGATTGTTCTCCCAGCTGATGAATTACGGGGTTCGAGTAAACAAATTTTCCTAATCTTTCTGTTCAAGCGCCATCTAC”: the binding signal was 0.931 RPM ratio (pull-down/input).

Take “GATGATTGTTCTCCCAGCTGATGAATTCGCTTGCTCGAGTAAACAAATTTTCCTAATCTTTCTGTTCAAGCGCCATCTAC”: the binding signal was 0.817 RPM ratio (pull-down/input).

In the case of “GATGATTGTTCTCCCAGCTGATGAATTACAATAATCGAGTAAACAAATTTTCCTAATCTTTCTGTTCAAGCGCCATCTAC”, the binding signal was 1.83 RPM ratio (pull-down/input).

As to “GATGATTGTTCTCCCAGCTGATGAATTCATCTTGTCGAGTAAACAAATTTTCCTAATCTTTCTGTTCAAGCGCCATCTAC”, the binding signal was 0.898 RPM ratio (pull-down/input).

For “GATGATTGTTCTCCCAGCTGATGAATTGTTTTTCTCGAGTAAACAAATTTTCCTAATCTTTCTGTTCAAGCGCCATCTAC”, the binding signal is 2.22 RPM ratio (pull-down/input).

As to “GATGATTGTTCTCCCAGCTGATGAATTCAGAAACTCGAGTAAACAAATTTTCCTAATCTTTCTGTTCAAGCGCCATCTAC”, the binding signal was 0.844 RPM ratio (pull-down/input).

With “GATGATTGTTCTCCCAGCTGATGAATTATTTCCTTCGAGTAAACAAATTTTCCTAATCTTTCTGTTCAAGCGCCATCTAC”, the binding signal was 1.04 RPM ratio (pull-down/input).

Take “GATGATTGTTCTCCCAGCTGATGAATTAGCTCAGTCGAGTAAACAAATTTTCCTAATCTTTCTGTTCAAGCGCCATCTAC”: the binding signal is 0.833 RPM ratio (pull-down/input).

Consider “GATGATTGTTCTCCCAGCTGATGAATTCCTGATTTCGAGTAAACAAATTTTCCTAATCTTTCTGTTCAAGCGCCATCTAC”, for which the binding signal is 1.02 RPM ratio (pull-down/input).

On to “GATGATTGTTCTCCCAGCTGATGAATTAAAACATTCGAGTAAACAAATTTTCCTAATCTTTCTGTTCAAGCGCCATCTAC”, for which the binding signal was 1.4 RPM ratio (pull-down/input).

“GATGATTGTTCTCCCAGCTGATGAATTTTTTTATTCGAGTAAACAAATTTTCCTAATCTTTCTGTTCAAGCGCCATCTAC”: the binding signal was 0.953 RPM ratio (pull-down/input).

For “GATGATTGTTCTCCCAGCTGATGAATTCTATTACTCGAGTAAACAAATTTTCCTAATCTTTCTGTTCAAGCGCCATCTAC”, the binding signal was 0.895 RPM ratio (pull-down/input).

“GATGATTGTTCTCCCAGCTGATGAATTGTTGAATTCGAGTAAACAAATTTTCCTAATCTTTCTGTTCAAGCGCCATCTAC”: the binding signal is 1.15 RPM ratio (pull-down/input).

Regarding “GATGATTGTTCTCCCAGCTGATGAATTACGGCCTTCGAGTAAACAAATTTTCCTAATCTTTCTGTTCAAGCGCCATCTAC”, the binding signal was 0.977 RPM ratio (pull-down/input).

In the case of “GATGATTGTTCTCCCAGCTGATGAATTTTTTTTATCGAGTAAACAAATTTTCCTAATCTTTCTGTTCAAGCGCCATCTAC”, the binding signal was 0.958 RPM ratio (pull-down/input).

With “GATGATTGTTCTCCCAGCTGATGAATTGCTATGCTCGAGTAAACAAATTTTCCTAATCTTTCTGTTCAAGCGCCATCTAC”, the binding signal was 1.01 RPM ratio (pull-down/input).

In the case of “GATGATTGTTCTCCCAGCTGATGAATTCGACATATCGAGTAAACAAATTTTCCTAATCTTTCTGTTCAAGCGCCATCTAC”, the binding signal is 0.996 RPM ratio (pull-down/input).

For “GATGATTGTTCTCCCAGCTGATGAATTTTGTATGTCGAGTAAACAAATTTTCCTAATCTTTCTGTTCAAGCGCCATCTAC”, the binding signal was 1.54 RPM ratio (pull-down/input).

As to “GATGATTGTTCTCCCAGCTGATGAATTGCCTAAGTCGAGTAAACAAATTTTCCTAATCTTTCTGTTCAAGCGCCATCTAC”, the binding signal is 0.889 RPM ratio (pull-down/input).

“GATGATTGTTCTCCCAGCTGATGAATTACGTAGTTCGAGTAAACAAATTTTCCTAATCTTTCTGTTCAAGCGCCATCTAC”: the binding signal was 1.02 RPM ratio (pull-down/input).

For the sequence “GATGATTGTTCTCCCAGCTGATGAATTGTTGCAATCGAGTAAACAAATTTTCCTAATCTTTCTGTTCAAGCGCCATCTAC”, the binding signal was 1.87 RPM ratio (pull-down/input).

Consider “GATGATTGTTCTCCCAGCTGATGAATTGCTATTGTCGAGTAAACAAATTTTCCTAATCTTTCTGTTCAAGCGCCATCTAC”, for which the binding signal is 2.28 RPM ratio (pull-down/input).

With “GATGATTGTTCTCCCAGCTGATGAATTTTTTATATCGAGTAAACAAATTTTCCTAATCTTTCTGTTCAAGCGCCATCTAC”, the binding signal was 1.08 RPM ratio (pull-down/input).
